Records with an inconclusive call do not appear. A call without a number means that no potency is given here. Active and inactive are the calls of the source. The call rests on the fitted dose curve; in most records, active means well fitted curve in the direction sought with a large enough effect; inconclusive means small, poorly fitted or top-dose-only effect, or another doubt; inactive means no such curve, though single readings can be large; an effect the other way counts as inactive or inconclusive.

Cytochrome P450 2C9 (Homo sapiens), sequence (P11712 whole entry, looked up): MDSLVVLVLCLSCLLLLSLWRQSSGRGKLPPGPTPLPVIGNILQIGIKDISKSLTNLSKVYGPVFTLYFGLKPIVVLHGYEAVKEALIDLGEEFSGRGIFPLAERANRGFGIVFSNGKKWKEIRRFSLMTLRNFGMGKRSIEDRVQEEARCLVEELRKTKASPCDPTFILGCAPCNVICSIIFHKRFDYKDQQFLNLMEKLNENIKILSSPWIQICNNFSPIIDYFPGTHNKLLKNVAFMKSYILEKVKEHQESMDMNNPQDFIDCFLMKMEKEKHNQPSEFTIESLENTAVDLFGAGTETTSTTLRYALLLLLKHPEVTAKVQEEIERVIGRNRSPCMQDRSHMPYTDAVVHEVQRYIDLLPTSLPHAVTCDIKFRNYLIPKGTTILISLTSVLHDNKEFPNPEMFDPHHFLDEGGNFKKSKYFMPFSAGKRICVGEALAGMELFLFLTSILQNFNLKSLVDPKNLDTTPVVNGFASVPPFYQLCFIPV

The target of the first assay is Guanine nucleotide-binding protein G(i) subunit alpha-1 (Homo sapiens) (UniProt P63096). Description: qHTS Assay for Inhibitors of RGS12 GoLoco Motif Activity (Green Fluorophore) (AID 879).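 Further: negative values mean loss of peptide binding seen as reduced polarization.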 The settings on record: Galphai1/FITC-RGS12 GoLoco peptide, fluorescence polarization; series mostly up to 57.1 µM. Summed up: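 Fluorescence polarization assay: 50 nM Gαi1 with 10 nM FITC-labeled RGS12 GoLoco peptide in 10 mM Tris pH 7.5, 150 mM NaCl, 0.1 mM GDP, 0.05% NP40, 10 min at room temperature with compound.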
Guanine nucleotide-binding protein G(i) subunit alpha-1 (Homo sapiens), sequence (P63096 whole entry, looked up): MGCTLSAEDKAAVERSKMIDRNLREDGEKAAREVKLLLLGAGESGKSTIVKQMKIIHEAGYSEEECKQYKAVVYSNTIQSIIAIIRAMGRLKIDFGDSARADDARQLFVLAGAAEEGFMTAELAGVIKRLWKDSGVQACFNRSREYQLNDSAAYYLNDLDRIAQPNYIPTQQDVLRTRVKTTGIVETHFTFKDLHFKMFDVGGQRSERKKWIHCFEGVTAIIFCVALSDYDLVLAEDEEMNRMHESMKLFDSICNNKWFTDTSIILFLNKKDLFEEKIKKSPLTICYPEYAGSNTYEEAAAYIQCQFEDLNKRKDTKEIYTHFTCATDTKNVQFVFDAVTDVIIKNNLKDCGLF
On the technique in general: qHTS replaces the single test concentration by a dilution series.
As for `NNc1nncc2ccccc12`, the compound was classed as inactive.

Turning to `COc1ccc2cc([C@H](C)C(=O)O)ccc2c1`, the call was inactive.

As for `O=c1ccc2ccc(O)c(O)c2o1`, the call was inactive.

`Cc1c(OCC(F)(F)F)ccnc1CS(=O)c1nc2ccccc2[nH]1` (stereo unspecified): the result was inactive.

Regarding `CC1(C)NC(=O)N(c2ccc([N+](=O)[O-])c(C(F)(F)F)c2)C1=O`, the compound was classed as inactive.

Another assay concerns the target Cytochrome P450 2C9 (Homo sapiens) (UniProt P11712). Description: qHTS Assay for Inhibitors and Substrates of Cytochrome P450 2C9 (AID 883). Further: nearly all actives have a fitted effect of over 60% in size. Further: potency means the concentration at half of the fitted maximal effect. To be noted: recombinant CYP2C9, luciferin-H luminescence, 60 min; series mostly up to 57.1 µM. Summed up: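 Human CYP2C9 (10nM) hydroxylated Luciferin-H (100uM, at its KM) to luciferin in 25mM KPO4. Compound was preincubated 10 min at 37C, then NADPH regeneration started a 60 min reaction at 37C. Luminescence was read after detection reagent, normalized to 57uM sulphaphenazole.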
As for `Cc1cc(=O)oc2cc(O)ccc12`, the Potency entry is “inactive”.

With `O=C(NCCO[N+](=O)[O-])c1cccnc1`, the Potency was 2 µM (active).

In the case of `CCOC(=O)C1=C(O)C(=O)N(Cc2ccccc2)C1`, the Potency was 3.98 µM (active).

For the compound `O=C1c2ccccc2-c2n[nH]c3cccc1c23`, the Potency entry is “inactive”.

The target of the next assay is Cytochrome P450 3A4 (Homo sapiens) (UniProt P08684). In words: qHTS Assay for Inhibitors and Substrates of Cytochrome P450 3A4 (AID 884). Further: nearly all actives have a fitted effect of over 50% in size. Further: potency means the concentration at half of the fitted maximal effect. The settings on record: recombinant CYP3A4, Luciferin-PPXE luminescence; series mostly up to 57.1 µM. Summed up: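 20 nM human CYP3A4 with 25 uM Luciferin-PPXE (at KM) in 200 mM KPO4, preincubated 10 min with compound; NADPH regeneration started a 60 min RT reaction. Luciferin detected by luminescence, normalized to 57 uM ketoconazole as full inhibition.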
Cytochrome P450 3A4 (Homo sapiens), sequence (P08684 whole entry, looked up): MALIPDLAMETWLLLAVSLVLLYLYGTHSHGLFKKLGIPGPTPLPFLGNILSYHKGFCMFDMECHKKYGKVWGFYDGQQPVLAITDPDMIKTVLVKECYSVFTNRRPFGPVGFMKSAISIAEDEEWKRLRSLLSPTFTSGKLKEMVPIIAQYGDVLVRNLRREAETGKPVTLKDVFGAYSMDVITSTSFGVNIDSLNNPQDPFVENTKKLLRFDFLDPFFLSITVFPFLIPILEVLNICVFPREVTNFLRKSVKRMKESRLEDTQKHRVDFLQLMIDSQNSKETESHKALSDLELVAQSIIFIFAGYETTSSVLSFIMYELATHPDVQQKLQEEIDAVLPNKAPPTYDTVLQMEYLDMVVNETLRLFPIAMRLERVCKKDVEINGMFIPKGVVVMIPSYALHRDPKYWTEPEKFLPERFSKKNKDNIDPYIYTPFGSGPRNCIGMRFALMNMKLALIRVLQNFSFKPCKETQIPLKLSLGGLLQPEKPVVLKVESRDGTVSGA
As to `O=C(O)c1cn(-c2ccc(F)cc2)c2cc(N3CCNCC3)c(F)cc2c1=O`, the Potency entry is “inactive”.

On to `O=C(NC(Cc1cc(=O)[nH]c2ccccc12)C(=O)O)c1ccc(Cl)cc1` (stereo unspecified), for which the Potency result is “inactive”.

For `CN(C)CCc1c[nH]c2ccc(Cn3cncn3)cc12`, the Potency entry is “inactive”.

As to `O=c1oc2cc(O)ccc2s1`, the Potency entry was “inactive”.

As to `C[C@@H](N)C1CCC(C(=O)Nc2ccncc2)CC1` (stereo partly specified), the Potency was 15.8 µM (active).

Take `O=C(O)c1cc(=O)c2c(OCC(O)COc3cccc4oc(C(=O)O)cc(=O)c34)cccc2o1`: the Potency entry is “inactive”.

Take `S=c1nc[nH]c2nc[nH]c12`: the Potency result is “inactive”.

Take `CC1Cc2ccccc2N1NC(=O)c1ccc(Cl)c(S(N)(=O)=O)c1` (stereo unspecified): the Potency result is “inactive”.

With `CN1C(C(=O)Nc2ccccn2)=C(O)c2sccc2S1(=O)=O`, the Potency entry is “inactive”.

`Cc1cc(C2CCCCC2)n(O)c(=O)c1`: the Potency entry is “inactive”.

With `Cc1ccc(S(=O)(=O)NC(=O)NN2CC3CCCC3C2)cc1` (stereo unspecified), the Potency entry was “inactive”.

Take `Cc1cc2c(s1)Nc1ccccc1N=C2N1CCN(C)CC1`: the Potency result is “inactive”.

(Values after PubChem BioAssay (NCATS).)
